# ChEMBL document CHEMBL1961873, “Compounds: GSK PKIS; Assays: Nanosyn kinase panel” (2012)
# Tests used:
# [1] = target: Sphingosine kinase 1 (Homo sapiens) (UniProt Q9NYA1); details: at 1 µM;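 also: mean SPHK1 inhibition value reported from the GSK PKIS kinase panel screen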
# [2] = target: T1, Sphingosine kinase 2 (Homo sapiens) (UniProt Q9NRA0); details: at 0.1 µM
# T1 sequence (whole entry): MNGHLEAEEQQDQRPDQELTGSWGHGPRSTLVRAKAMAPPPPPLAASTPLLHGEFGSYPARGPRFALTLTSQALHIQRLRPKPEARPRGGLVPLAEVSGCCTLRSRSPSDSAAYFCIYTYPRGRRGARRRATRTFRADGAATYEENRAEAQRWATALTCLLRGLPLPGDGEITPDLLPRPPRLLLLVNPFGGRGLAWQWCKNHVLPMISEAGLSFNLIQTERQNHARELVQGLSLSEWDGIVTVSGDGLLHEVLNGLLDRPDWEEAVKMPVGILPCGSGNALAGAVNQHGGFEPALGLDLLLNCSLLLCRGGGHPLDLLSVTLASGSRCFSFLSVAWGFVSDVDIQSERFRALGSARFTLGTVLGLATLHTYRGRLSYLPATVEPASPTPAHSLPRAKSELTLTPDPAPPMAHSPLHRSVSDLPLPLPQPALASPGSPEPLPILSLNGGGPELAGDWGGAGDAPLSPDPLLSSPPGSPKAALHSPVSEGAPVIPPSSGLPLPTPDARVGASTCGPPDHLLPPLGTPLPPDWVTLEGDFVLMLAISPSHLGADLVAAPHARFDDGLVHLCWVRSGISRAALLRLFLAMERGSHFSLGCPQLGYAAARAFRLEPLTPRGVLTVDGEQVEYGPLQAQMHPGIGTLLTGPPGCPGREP
# [3] = target: T1, Sphingosine kinase 2 (Homo sapiens); details: at 1 µM
# [4] = target: Casein kinase II subunit alpha (Homo sapiens) (UniProt P68400); details: at 0.1 µM
# Chain of Casein kinase II subunit alpha (Homo sapiens) (P68400 whole entry, looked up): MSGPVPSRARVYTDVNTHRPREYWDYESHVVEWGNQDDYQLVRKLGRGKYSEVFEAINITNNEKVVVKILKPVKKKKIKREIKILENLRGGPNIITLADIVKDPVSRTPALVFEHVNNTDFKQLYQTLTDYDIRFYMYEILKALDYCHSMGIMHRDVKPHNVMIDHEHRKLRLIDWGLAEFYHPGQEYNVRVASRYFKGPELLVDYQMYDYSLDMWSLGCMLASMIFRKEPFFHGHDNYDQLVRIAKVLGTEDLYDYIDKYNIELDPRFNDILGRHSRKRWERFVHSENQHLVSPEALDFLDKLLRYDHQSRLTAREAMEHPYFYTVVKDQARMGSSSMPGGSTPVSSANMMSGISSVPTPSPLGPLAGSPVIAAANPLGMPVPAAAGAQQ
# [5] = target: Casein kinase II subunit alpha (Homo sapiens) (UniProt P68400); details: at 1 µM
# [6] = target: T2, Inhibitor of nuclear factor kappa-B kinase subunit alpha (Homo sapiens) (UniProt O15111); details: at 0.1 µM
# T2 sequence (whole entry): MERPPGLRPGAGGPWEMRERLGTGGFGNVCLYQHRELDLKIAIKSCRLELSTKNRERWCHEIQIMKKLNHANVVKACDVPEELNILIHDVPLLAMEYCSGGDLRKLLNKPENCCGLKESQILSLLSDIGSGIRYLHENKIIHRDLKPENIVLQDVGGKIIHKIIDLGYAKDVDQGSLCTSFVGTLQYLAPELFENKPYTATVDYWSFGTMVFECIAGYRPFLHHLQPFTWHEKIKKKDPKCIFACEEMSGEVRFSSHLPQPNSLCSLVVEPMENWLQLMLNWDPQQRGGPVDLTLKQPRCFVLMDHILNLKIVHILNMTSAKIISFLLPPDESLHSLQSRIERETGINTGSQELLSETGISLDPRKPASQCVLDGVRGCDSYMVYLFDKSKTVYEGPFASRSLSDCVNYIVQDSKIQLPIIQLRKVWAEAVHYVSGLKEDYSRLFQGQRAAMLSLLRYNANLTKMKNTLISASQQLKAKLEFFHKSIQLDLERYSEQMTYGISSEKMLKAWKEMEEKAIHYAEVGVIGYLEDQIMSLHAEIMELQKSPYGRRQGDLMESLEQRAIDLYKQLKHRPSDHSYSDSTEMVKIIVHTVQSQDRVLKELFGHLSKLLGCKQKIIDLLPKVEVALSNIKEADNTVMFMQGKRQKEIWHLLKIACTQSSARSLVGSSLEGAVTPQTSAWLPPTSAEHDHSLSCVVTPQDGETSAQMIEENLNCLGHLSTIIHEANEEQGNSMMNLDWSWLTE
# [7] = target: T2, Inhibitor of nuclear factor kappa-B kinase subunit alpha (Homo sapiens); details: at 1 µM
# [8] = target: T3, Inhibitor of nuclear factor kappa-B kinase subunit beta (Homo sapiens) (UniProt O14920); details: at 0.1 µM
# T3 sequence (whole entry): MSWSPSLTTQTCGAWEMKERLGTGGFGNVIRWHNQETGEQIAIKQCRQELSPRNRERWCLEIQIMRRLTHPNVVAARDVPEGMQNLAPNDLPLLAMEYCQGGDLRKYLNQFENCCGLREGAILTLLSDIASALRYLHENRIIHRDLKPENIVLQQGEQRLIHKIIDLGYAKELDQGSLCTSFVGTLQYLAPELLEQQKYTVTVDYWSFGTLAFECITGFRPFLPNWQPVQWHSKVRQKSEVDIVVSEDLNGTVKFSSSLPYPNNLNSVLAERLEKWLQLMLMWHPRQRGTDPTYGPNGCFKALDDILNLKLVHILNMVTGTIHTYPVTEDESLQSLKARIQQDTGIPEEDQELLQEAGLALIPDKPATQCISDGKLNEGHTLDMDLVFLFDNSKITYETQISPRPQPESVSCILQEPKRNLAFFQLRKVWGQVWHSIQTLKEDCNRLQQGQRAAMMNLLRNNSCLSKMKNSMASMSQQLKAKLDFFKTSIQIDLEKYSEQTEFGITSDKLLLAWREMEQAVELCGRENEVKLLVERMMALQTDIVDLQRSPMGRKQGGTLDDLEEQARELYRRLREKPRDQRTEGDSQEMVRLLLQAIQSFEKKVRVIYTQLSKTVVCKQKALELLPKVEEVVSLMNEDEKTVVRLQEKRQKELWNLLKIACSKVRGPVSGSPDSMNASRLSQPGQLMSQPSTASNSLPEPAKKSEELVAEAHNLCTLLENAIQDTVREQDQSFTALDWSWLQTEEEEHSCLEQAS
# [9] = target: T3, Inhibitor of nuclear factor kappa-B kinase subunit beta (Homo sapiens); details: at 1 µM
# [10] = target: T4, Inhibitor of nuclear factor kappa-B kinase subunit epsilon (Homo sapiens) (UniProt Q14164); details: at 0.1 µM
# T4 sequence (whole entry): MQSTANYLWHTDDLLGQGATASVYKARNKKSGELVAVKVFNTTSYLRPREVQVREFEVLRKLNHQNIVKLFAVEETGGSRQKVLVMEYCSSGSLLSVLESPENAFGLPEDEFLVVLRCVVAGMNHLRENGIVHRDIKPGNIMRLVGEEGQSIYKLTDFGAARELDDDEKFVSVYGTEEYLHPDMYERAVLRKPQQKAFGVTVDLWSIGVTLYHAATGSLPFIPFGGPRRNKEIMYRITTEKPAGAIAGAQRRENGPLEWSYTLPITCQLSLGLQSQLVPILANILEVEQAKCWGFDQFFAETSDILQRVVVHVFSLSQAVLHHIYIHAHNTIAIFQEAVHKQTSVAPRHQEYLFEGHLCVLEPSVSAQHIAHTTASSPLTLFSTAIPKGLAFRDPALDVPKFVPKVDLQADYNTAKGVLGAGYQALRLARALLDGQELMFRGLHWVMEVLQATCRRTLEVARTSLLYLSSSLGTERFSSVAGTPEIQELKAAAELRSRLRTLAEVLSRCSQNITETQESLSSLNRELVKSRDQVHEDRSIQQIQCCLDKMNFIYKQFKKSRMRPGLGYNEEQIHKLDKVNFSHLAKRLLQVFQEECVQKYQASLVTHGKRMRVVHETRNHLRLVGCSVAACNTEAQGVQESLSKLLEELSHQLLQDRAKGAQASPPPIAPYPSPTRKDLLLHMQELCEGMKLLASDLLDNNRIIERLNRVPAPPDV
# [11] = target: T4, Inhibitor of nuclear factor kappa-B kinase subunit epsilon (Homo sapiens); details: at 1 µM
# [12] = target: T5, Serine/threonine-protein kinase Nek1 (Homo sapiens) (UniProt Q96PY6); details: at 0.1 µM
# T5 sequence (whole entry): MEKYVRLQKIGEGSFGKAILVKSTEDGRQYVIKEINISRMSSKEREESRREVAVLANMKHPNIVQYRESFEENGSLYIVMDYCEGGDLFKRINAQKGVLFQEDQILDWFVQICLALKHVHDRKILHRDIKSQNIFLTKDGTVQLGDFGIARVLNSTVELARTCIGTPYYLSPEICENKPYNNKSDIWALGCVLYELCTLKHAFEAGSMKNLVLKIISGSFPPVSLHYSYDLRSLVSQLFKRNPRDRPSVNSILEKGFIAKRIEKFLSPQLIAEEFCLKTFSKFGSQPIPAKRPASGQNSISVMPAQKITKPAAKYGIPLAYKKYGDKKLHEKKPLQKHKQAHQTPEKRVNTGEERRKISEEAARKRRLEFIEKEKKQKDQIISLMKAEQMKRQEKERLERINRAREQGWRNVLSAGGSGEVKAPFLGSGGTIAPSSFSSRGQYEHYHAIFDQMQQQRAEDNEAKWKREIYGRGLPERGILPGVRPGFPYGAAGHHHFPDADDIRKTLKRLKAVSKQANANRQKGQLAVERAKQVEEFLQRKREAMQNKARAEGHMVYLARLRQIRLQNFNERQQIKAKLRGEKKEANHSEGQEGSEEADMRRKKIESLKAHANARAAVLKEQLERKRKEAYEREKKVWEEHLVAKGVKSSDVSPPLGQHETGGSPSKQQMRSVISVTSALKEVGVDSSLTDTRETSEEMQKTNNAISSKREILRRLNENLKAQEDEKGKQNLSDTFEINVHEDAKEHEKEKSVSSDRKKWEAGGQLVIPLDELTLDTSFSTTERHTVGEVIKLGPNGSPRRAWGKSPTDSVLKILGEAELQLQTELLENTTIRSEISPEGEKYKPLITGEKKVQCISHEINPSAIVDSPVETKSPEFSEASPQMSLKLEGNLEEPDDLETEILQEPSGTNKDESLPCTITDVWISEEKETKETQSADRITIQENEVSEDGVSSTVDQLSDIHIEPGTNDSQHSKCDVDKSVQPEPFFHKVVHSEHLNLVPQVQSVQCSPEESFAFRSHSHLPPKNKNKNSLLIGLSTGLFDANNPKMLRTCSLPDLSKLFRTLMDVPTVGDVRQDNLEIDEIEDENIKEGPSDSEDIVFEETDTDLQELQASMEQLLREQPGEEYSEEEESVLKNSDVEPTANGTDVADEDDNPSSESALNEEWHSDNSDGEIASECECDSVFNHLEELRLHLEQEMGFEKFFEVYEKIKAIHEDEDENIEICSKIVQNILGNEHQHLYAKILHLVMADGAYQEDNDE
# [13] = target: T5, Serine/threonine-protein kinase Nek1 (Homo sapiens); details: at 1 µM
# [14] = target: T6, Serine/threonine-protein kinase Nek2 (Homo sapiens) (UniProt P51955); details: at 0.1 µM
# T6 sequence (whole entry): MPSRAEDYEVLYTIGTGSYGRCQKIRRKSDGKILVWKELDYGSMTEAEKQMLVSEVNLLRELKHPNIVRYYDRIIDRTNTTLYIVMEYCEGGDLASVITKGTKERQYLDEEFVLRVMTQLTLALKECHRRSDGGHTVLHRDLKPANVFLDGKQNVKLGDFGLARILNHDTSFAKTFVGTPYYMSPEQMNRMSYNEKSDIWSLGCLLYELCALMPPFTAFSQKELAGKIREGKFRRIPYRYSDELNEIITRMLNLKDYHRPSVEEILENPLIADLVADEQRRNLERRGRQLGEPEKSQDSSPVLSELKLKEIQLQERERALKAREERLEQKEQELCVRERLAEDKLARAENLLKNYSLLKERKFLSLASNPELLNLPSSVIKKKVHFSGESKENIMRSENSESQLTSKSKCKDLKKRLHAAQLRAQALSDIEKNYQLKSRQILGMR
# [15] = target: T6, Serine/threonine-protein kinase Nek2 (Homo sapiens); details: at 1 µM
# [16] = target: Serine/threonine-protein kinase Nek6 (Homo sapiens) (UniProt Q9HC98); details: at 0.1 µM
# Chain of Serine/threonine-protein kinase Nek6 (Homo sapiens) (Q9HC98 whole entry): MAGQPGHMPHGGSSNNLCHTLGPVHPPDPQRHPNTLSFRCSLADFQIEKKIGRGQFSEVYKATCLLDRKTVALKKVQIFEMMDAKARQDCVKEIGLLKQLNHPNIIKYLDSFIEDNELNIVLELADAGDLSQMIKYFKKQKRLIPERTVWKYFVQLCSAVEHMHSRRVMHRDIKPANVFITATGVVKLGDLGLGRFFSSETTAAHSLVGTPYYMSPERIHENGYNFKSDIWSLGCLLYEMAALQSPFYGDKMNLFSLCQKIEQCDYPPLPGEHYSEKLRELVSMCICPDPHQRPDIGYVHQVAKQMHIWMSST
# [17] = target: Serine/threonine-protein kinase Nek6 (Homo sapiens) (UniProt Q9HC98); details: at 1 µM
# [18] = target: Serine/threonine-protein kinase Nek7 (Homo sapiens) (UniProt Q8TDX7); details: at 0.1 µM
# Chain of Serine/threonine-protein kinase Nek7 (Homo sapiens) (Q8TDX7 whole entry, looked up): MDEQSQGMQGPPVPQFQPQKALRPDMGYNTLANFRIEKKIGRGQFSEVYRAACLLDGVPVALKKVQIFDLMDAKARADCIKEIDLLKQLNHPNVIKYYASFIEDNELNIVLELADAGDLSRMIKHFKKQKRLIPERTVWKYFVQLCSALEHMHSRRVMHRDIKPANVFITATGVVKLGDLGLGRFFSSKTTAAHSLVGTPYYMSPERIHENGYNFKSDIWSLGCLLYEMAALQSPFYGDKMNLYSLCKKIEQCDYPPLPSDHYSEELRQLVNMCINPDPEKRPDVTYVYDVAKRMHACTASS
# [19] = target: Serine/threonine-protein kinase Nek7 (Homo sapiens) (UniProt Q8TDX7); details: at 1 µM
# [20] = target: T7, Serine/threonine-protein kinase Nek9 (Homo sapiens) (UniProt Q8TD19); details: at 0.1 µM;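 also: reported value is the mean percent inhibition of NEK9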
# T7 sequence (whole entry): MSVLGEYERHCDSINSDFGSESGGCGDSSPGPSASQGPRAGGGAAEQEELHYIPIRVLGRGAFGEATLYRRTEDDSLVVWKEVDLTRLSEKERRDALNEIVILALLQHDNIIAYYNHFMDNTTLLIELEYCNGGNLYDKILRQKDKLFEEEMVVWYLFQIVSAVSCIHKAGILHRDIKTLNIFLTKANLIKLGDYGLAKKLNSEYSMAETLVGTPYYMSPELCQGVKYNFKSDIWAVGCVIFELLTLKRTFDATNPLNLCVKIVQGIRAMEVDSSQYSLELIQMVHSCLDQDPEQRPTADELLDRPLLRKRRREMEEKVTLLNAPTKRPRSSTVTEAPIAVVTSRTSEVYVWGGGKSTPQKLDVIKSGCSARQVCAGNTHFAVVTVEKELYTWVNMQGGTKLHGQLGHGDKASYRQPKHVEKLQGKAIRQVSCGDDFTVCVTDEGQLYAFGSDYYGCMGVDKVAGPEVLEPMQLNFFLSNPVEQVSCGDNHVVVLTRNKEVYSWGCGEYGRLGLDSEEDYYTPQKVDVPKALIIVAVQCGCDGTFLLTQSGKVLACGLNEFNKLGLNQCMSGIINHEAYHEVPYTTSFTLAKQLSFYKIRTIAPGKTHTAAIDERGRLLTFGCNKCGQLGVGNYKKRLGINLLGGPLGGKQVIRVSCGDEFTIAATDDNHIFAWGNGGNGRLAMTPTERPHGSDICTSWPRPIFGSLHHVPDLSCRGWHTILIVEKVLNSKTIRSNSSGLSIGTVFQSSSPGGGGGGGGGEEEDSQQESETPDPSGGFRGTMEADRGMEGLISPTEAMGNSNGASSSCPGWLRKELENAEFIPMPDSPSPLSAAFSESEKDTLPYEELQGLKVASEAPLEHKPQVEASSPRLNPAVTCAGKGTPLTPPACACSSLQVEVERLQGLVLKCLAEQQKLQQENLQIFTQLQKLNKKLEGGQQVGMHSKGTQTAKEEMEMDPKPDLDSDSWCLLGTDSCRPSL
# Chain of Sphingosine kinase 1 (Homo sapiens) (Q9NYA1 whole entry): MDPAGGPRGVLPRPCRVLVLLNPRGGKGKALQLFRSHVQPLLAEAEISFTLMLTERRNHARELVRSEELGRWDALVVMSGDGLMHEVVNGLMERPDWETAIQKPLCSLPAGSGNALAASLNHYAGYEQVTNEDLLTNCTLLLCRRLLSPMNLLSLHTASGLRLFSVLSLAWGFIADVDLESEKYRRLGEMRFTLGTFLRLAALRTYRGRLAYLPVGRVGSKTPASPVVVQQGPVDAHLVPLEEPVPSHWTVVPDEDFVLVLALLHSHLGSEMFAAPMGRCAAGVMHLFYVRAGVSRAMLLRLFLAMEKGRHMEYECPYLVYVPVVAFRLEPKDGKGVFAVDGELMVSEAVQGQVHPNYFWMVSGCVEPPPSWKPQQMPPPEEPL
Compound,inhibition [1] [%],inhibition [2] [%],inhibition [3] [%],inhibition [4] [%],inhibition [5] [%],inhibition [6] [%],inhibition [7] [%],inhibition [8] [%],inhibition [9] [%],inhibition [10] [%],inhibition [11] [%],inhibition [12] [%],inhibition [13] [%],inhibition [14] [%],inhibition [15] [%],inhibition [16] [%],inhibition [17] [%],inhibition [18] [%],inhibition [19] [%],inhibition [20] [%]
FC(F)(F)c1cccc(Nc2nccc(-c3cnn4nc(-c5ccccc5)ccc34)n2)c1,-2.23,-1.01,-0.56,7.97,4.42,1.94,7.04,3.55,3.27,3.76,5.2,2.32,2.59,1.73,4.5,-0.41,-0.37,2.4,1.88,8.12
COc1cc(C)c(N(C)C(=O)CN(C)C)cc1Nc1nc(Nc2cccc(F)c2C(N)=O)c2cc[nH]c2n1,-0.02,0.91,-0.35,0.17,4.3,3.63,1.85,2.96,-0.54,1.26,0.91,1.9,1.66,3.24,3.64,1.26,-1.46,3.13,2.22,5.24
